Among the data in PubChem BioAssay (EPA / NIEHS) are AC50 and outcome values, retold here.

By AC50 is commonly meant the midpoint of the concentration-response curve, whichever way the signal moves.

Calls of active or inactive are those of the source. The calls were made as follows: active = hit-call score of the fitted dose curve at least 0.9, where 1 is the maximum; inactive = score below 0.9.

A short description of the assay: STM_H9_OrnithineISnorm_perc: Stemina devTOX quickPredict H9 human embryonic stem cell (hESC)-based Assay for Ornithine (ORN) Metabolite Biomarker, Normalized (AID 2283712).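 Also: ornithine released into spent medium during last day measured by mass spectrometry.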 From the text: STM_H9_secretome utilizes undifferentiated H9 cells to measure relative changes in two metabolites, ornithine (ORN) and cystine (CYSS) in the secretome, targeting a critical drop in the ORN/CYSS ratio as a biomarker for developmental toxicity.STM_H9_OrnithineISnorm is one of 10 components calculated in the STM_H9_secretome assay. It measures the integrated area of the endogenous ornithine normalized to the spiked-in isotopically labeled standard and to the median value of the 0.1% DMSO neutral control treatment using UPLC-HRMS technology.Data from the assay component STM_H9_OrnithineISnorm_perc was analyzed at the assay endpoint STM_H9_OrnithineISnorm_perc in the positive analysis fitting direction relative to DMSO as the negative control and baseline of activity. Using a type of binding reporter, gain or loss-of-signal activity can be used to understand relative metabolite change.
H9 hESCs maintained in a pluripotent state were exposed to test compound for 72h with chemical replenishment with media replacement every 24h. Cell-conditioned media from the final 24-h treatment period was collected for analysis of the targeted biomarker, and cell viability of the corresponding cell layer was assessed. The chemical library was tested in blinded fashion. Each test plate included 1uM Methotrexate (MTX; Selleck Chemicals, Houston, Texas) as a positive reference, 5 nM MTX as a negative reference, 0.1% DMSO as the neutral (vehicle) control, and sample-level media blanks.H9 cell-conditioned media from the final 24-h treatment period was collected for analysis of the targeted biomarker and cell viability was measured from the corresponding cell layer. Cell viability was measured using the CellTiter-Fluor assay (Promega, Madison, Wisconsin) based on proteolytic cleavage of a substrate to fluorescent signal proportional to the number of living cells. The cell viability Relative Fluorescence Unit (RFU) was background corrected and normalized to mean RFU of the neutral control (0.1% DMSO). The collected H9-cell-conditioned media samples were processed for targeted biomarker analysis as described (Palmer et al., 2013). Briefly, spent media samples were deproteinized (40% acetonitrile) and processed for UPLC-HRMS. Data acquisition was performed using 4 separate UPLC-HRMS systems, consisting of an Agilent 1290 Infinity LC system (Agilent Technologies) interfaced with an Agilent high-resolution mass spectrometer (models G6520A, G6520B, G6530A, and G6224A). A Waters Acquity UPLC BEH Amide column (2.1mm x 50mm, 1.7lm particle size; Waters, Milford, Massachusetts) maintained at 40C was applied for separation of metabolites using a 6.5min solvent gradient with 0.1% formic acid in water and 0.1% formic acid in acetonitrile (1.0ml/min flow rate). Data were acquired using MassHunter Acquisition software (version B 04.00, Agilent Technologies). The extracted ion chromatogram (EIC) areas for ORN, CYSS, and their respective spike-in C13-standards were determined using the Agilent MassHunter Quantitative Analysis software, version B.05.00 or newer (Agilent Technologies), and data were normalized as described in Palmer et al. (2017).
On to `Nc1ccn([C@@H]2O[C@H](CO)[C@@H](O)[C@@H]2O)c(=O)n1`, for which the AC50 was 0.235 µM (active).
With `NC(=O)N1c2ccccc2C=Cc2ccccc21`, the outcome was inactive.
As for `C[C@]12C=CC(=O)C=C1CC[C@H]1[C@@H]3C[C@@H](O)[C@](O)(C(=O)CO)[C@@]3(C)C[C@H](O)[C@@]12F`, the result was inactive.
On the same count and under the same terms, the same measure for `CCCCN1C(=O)[C@@H]([C@H](O)C2CCCCC2)NC(=O)C12CCN(Cc1ccc(Oc3ccc(C(=O)O)cc3)cc1)CC2`: “inactive”.
Same read-out and setting: with `OCCNCCO` the entry was “inactive”.
On the same count and under the same terms, the same measure for `CCCCCCCCCC`: “inactive”.
As to `CCCC(CCC)C(=O)O`, the AC50 is 334 µM (active).
For the compound `O=c1[nH]cnc2c1ncn2[C@H]1CC[C@@H](CO)O1`, the outcome was inactive.
In the case of `NC(=O)NN=Cc1ccc([N+](=O)[O-])o1`, the result was inactive.
`Cc1ncc([C@@H](CCCCCCc2ccc3c(n2)NCCC3)CC(=O)O)cn1`: the result was inactive.
With `CCN(CC)C(=S)SSC(=S)N(CC)CC`, the AC50 is 0.32 µM (active).
As to `COc1cc2c(c(OC)c1OC)-c1ccc(OC)c(=O)cc1[C@@H](NC(C)=O)CC2`, the half-maximal activity concentration (AC50) was 0.0159 µM (active).
Take `CC(C)C(=O)Nc1ccc([N+](=O)[O-])c(C(F)(F)F)c1`: the AC50 was 77.1 µM (active).
Take `O=S1(=O)CCCO1`: the outcome was inactive.
With `O=C1CN(N=Cc2ccc([N+](=O)[O-])o2)C(=O)N1`, the AC50 is 7.42 µM (active).
On to `Cc1nc(-c2ccccn2)ncc1C(=O)Nn1cc(C)c2cc(F)ccc21`, for which the outcome was inactive.
On the same count and under the same terms, the same measure for `CC[C@H](C)C(=O)O[C@H]1C[C@H](O)C=C2C=C[C@H](C)[C@H](CC[C@@H](O)C[C@@H](O)CC(=O)O)[C@H]21`: “inactive”.
In the case of `COS(C)(=O)=O`, the AC50 was 71.4 µM (active).
Take `OC(Cn1cncn1)(Cn1cncn1)c1ccc(F)cc1F`: the result was inactive.
For `Cn1c(=O)c2[nH]cnc2n(C)c1=O`, the result was inactive.
Regarding `Cn1cc[nH]c1=S`, the result was inactive.
